Bioassay records from PubChem.
In the library only some 8.2% were active in any assay of this set; here they are far more common.
MCF10A rereplic: A quantitative high throughput screen for small molecules that induce DNA re-replication in MCF 10a normal breast cells | MCF 10A DNA re-replication, Hoechst nuclear intensity, 48 h | Potency, µM (titrated, usually from 46.1 µM), inactives show top-dose activity, positive = re-replication, usual class: activators | 350,000 compounds, 2.9% hits; also: % of control where 0% means no effect; nearly all actives have a fitted effect of over 50% in size
ELG1 DNA repair: qHTS screen for small molecules that inhibit ELG1-dependent DNA repair in human embryonic kidney (HEK293T) cells expressing luciferase-tagged ELG1 | HEK293T ELG1-luciferase reporter, luminescence, 16 h; DNA damage induced by 5-fluorouridine | Potency, µM (doses to about 46.1 µM), inactives show top-dose activity change, negative = inhibition, hits mostly inhibitors | 330,000 compounds, 2.3% hits | AID 504467, 2011; also: % is scaled to controls: 0 for no effect and ±100 for the full control effect; nearly all actives have a fitted effect of over 55% in size
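Step one: seed 2,000 cells per well. Step two: pin-transfer compound or DMSO alongside 5-fluorouridine. Step three: incubate 16 hr, 37 °C, 5% CO2. Step four: add ONE-Glo, wait 30 min, read luminescence.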
SW480 rereplic: A quantitative high throughput screen for small molecules that induce DNA re-replication in SW480 colon adenocarcinoma cells | AID 624297, 2012 | 340,000 compounds, 1.8% hits | SW480 DNA re-replication, Hoechst DNA content imaging, 48 h | Potency, µM (doses to about 46.1 µM), without a hit: at the highest dose re-replication activation, usual class: activators; also: % of control where 0% means no effect; nearly all actives have a fitted effect of over 55% in size
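250 cells/well; 23 nL cpd via pin tool; 48 hr, 37 C, 5% CO2; Hoechst 40 min; imager read of total nuclear intensity, ex 405/em 500-530 nm.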
KB-3-1 cytotox: qHTS assay for MDR1-selective chemotherapeutics: Primary screen using the parental adenocarcinoma cell KB-3-1; KB-3-1 viability, CellTiter-Glo ATP luminescence, 72 h; Potency, µM (series often up to 46.1 µM), hits mostly cytotoxic; 400,000 compounds, 1.4% hits; AID 1347075, 2019; also: % is scaled to controls: 0 for no effect and ±100 for the full control effect; nearly all actives have a fitted effect of over 60% in size
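Screening of KB-3-1 cells (DMEM, 10% FBS, phenol-red free) ran from lowest to highest compound concentration; after 72 h at 37 °C viability was read luminescently and curves fitted.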
KB-V1 cytotox: qHTS assay for MDR1-selective chemotherapeutics: Primary screen using the drug-selected MDR subline cells KB-V1 | KB-V1 MDR cells viability, CellTiter-Glo, 72 h | Potency, µM (series often up to 46.1 µM), actives largely listed as cytotoxic | 400,000 compounds, 3.4% hits | AID 1347076, 2019; also: % is scaled to controls: 0 for no effect and ±100 for the full control effect; nearly all actives have a fitted effect of over 60% in size
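Luminescent ATP read-out (CellTiter-Glo, 10 min) measures survival of drug-selected KB-V1 MDR cells after 72 h, 37 degrees C compound exposure. Medium: phenol-red-free DMEM, 10% FBS. Values from fitted concentration-response curves.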
Starred values were filed as active, the others as inactive; i = inactive; ? = inconclusive; . = no result given. Calls follow the shape of the dose curve; as a rule, active = well fitted curve in the direction sought with a large enough effect; inconclusive = small, poorly fitted or top-dose-only effect, or another doubt; inactive = no such curve, though single readings can be large; an effect the other way counts as inactive or inconclusive. Potency is read from the fitted curve at half-maximal effect.

SMILES	MCF10A rereplic	ELG1 DNA repair	SW480 rereplic	KB-3-1 cytotox	KB-V1 cytotox
CCOc1ccccc1NC(=O)Cn1nnc(C(=O)NCc2ccc3c(c2)OCO3)c1N	4.61µM*	?	?	9.2µM*	?
CC(C)CNC(=S)NNC(=O)c1csc2c1CCC(C)C2 (stereo unspecified)	18.5%	-10.7%	-5.3%	i	7.31µM*
O=Nc1c(-c2c(O)[nH]c3cc(Br)ccc23)[nH]c2ccccc12	-7.7%	?	?	?	20.6µM*
CCc1ccc(OCCn2c(CCNC(=O)C3CCCCC3)nc3ccccc32)cc1	.	.	.	i	i
CC(C)(C)c1cnnn1-c1ccc(/C=N/Nc2ccc([N+](=O)[O-])cc2)cc1	?	?	18.4µM*	?	i
Cc1ccc(S(=O)(=O)c2cc3c(=O)n4ccccc4nc3n(CCc3ccccc3)c2=N)cc1	?	?	?	i	i
COC(=O)N/N=C/c1cn(CCOc2cccc(OC)c2)c2ccccc12	4.1%	-13.8%	4.8%	i	i
Cc1c(F)cccc1NC(=O)C1CCCN1S(=O)(=O)c1ccc(F)cc1 (stereo unspecified)	.	.	.	i	i
COc1ccc(/C=N/NC(=O)c2ccn[nH]2)cc1COc1ccc([N+](=O)[O-])c(C)c1	1.8%	?	?	i	i
O=C(CNCc1ccccc1Cl)Nc1cc(S(=O)(=O)N2CCOCC2)ccc1Cl	-8.1%	?	-3.7%	i	i
Nc1c(Cl)ncnc1N/N=C/c1ccc2ccccc2n1	20.6µM*	?	0.259µM*	20.6µM*	i
Cc1ccc(OCC(=O)Nc2cc(-c3nn4c(C)nnc4s3)ccc2C)cc1	-4.3%	1.3%	-9.2%	18.4µM*	?
COc1ccc(C(=O)Nc2ccc(NC(=O)c3cccs3)cc2)cc1[N+](=O)[O-]	-1.7%	13.2%	13.5%	?	i
CCC1CSC(Nc2ccc(C(=O)/C=C/c3ccc(Oc4ccccc4)cc3)cc2)=N1 (stereo unspecified)	?	-10.1%	?	?	18.4µM*
Cc1ccc(S(=O)(=O)N2CCOCC2)cc1NC(=O)CNCc1ccc(Cl)cc1Cl	10.3%	23.1µM*	0.9%	i	i
COCCn1c(=N)c(S(=O)(=O)c2ccc(Br)cc2)cc2c(=O)n3ccccc3nc21	-10.6%	?	-7.8%	i	i
C=CCC[C@H](Cc1ccc(F)cc1)C(=O)O[C@H](CNC(=O)[C@@H](CC=C)CC(=O)N(CCO)Cc1ccccc1)c1ccccc1	20.6µM*	?	?	i	i
O=S(=O)(c1cccc(C(F)(F)F)c1)N1CCN(S(=O)(=O)c2ccc3c(c2)OCCO3)CC1	7.0%	11.3%	-0.4%	i	i
COCCN(C(=O)c1snc(C(N)=O)c1N)C(C(=O)NC1CCCCC1)c1ccc(F)cc1 (stereo unspecified)	16.4µM*	-1.7%	?	i	i
COC(=O)c1[nH]c2cccc(OC)c2c1NC(=O)CN1CCN(c2cccc(OC)c2)C(C)C1 (stereo unspecified)	?	13µM*	0.3%	i	?
C=C(C)C1CC=C(C)/C(=N/NC(=O)COc2ccc(C)cc2)C1 (stereo unspecified)	8.3%	8.8%	-0.7%	i	i
Cc1onc(-c2ccccc2Cl)c1C(=O)Nc1sc2c(c1C(N)=O)CCC(C)C2 (stereo unspecified)	29.4%	?	?	?	23.1µM*
COCCNC(=O)c1ccc(-c2nc(CN3CCc4ccccc43)c(C)o2)cc1	.	.	.	?	10.3µM*
COc1ccc(OC)c(/C=N\NC(=O)c2cc3c(ccc4ccccc43)o2)c1	?	16.4µM*	14.8%	i	i
O=C(c1cc(-c2cccc(Br)c2)nc2ccccc12)N1CCCC1	-15.1%	-15.9%	16.7%	i	i
SMILES	MCF10A rereplic	ELG1 DNA repair	SW480 rereplic	KB-3-1 cytotox	KB-V1 cytotox
CCCSc1nnc(NC(=O)CCc2ccccc2)s1	-7.0%	14.2%	-10.7%	i	i
CCOC(=O)C(C)Sc1cc(CS(=O)(=O)c2ccccc2)nc(-c2ccccc2)n1 (stereo unspecified)	9.6%	-16.5%	0.7%	i	20.6µM*
COCCNC(=O)NC1(C(F)(F)F)Oc2ccc(Cl)cc2O1 (stereo unspecified)	15.2%	6.4%	3.1%	23.1µM*	?
CCOc1ccccc1NC(=O)c1cc(-c2ccccn2)nc2ccccc12	?	?	?	18.4µM*	?
Cc1oc2ncn(C)c(=O)c2c1C(=O)N1CCN(c2ccccc2)CC1	.	.	.	i	?
COc1ccc(N(C)C(=O)c2cc3c(s2)-c2c(C)cccc2OC3)c(OC)c1	?	23.1µM*	?	i	i
COC(=O)[C@@]12C[C@@H](CC(=O)NCc3ccccc3)C(=O)N(Cc3cccc4ccccc34)C1=CCC(C)(C)C2	.	.	.	i	?
Cc1cccc(C)c1NC(=O)c1cc(S(=O)(=O)N2CCCc3ccccc32)ccc1F	.	.	.	i	i
C[C@H](CO)NC(=O)[C@H](C)[C@H]1C[C@]1(C)[C@H](NC(=O)OCc1ccccc1)c1ccccc1	1.1%	-0.2%	-4.4%	i	i
O=C(Nc1ccc(Cl)c(Cl)c1)Nc1nccs1	13µM*	-8.5%	2.31µM*	4.61µM*	4.11µM*
c1ccc(-c2noc(-c3cccnc3)n2)cc1	-2.7%	.	-2.4%	i	i
CCC(=O)c1cn(CC(=O)Nc2cc(C)ccc2C)c2ccccc12	?	5.3%	-4.6%	i	i
COc1ccc(F)cc1S(=O)(=O)N1CCc2ccccc2C1	.	.	.	i	i
CC(=O)Nc1ccc(S(=O)(=O)N2CCN=C2c2ccccc2)cc1	9.3%	8.2µM*	-1.1%	i	i
COc1ccc(Cl)c2sc(N(CCN(C)C)C(=O)CCS(=O)(=O)c3ccc(C)cc3)nc12	?	5.9%	-17.5%	i	i
Nc1cc(N)[nH]c(=S)n1	.	.	.	i	i
CCN(CC(=O)Nc1ccc(NC(C)=O)cc1)C(=O)/C=C/c1cn(-c2ccccc2)nc1-c1ccc(C)cc1	-3.6%	8.2µM*	-1.5%	i	i
CCOC(=O)c1[nH]c(C)c(C(=O)Nc2ccccc2C)c1C	3.66µM*	?	?	?	i
